# Screens (PubChem BioAssay)
# Rows were chosen to be rich in hits. Some 4.7% of all compounds tested hit in one or more screens of this group.
# D1 antag – blocks dopamine activation of the human D1 receptor; activity change, negative = inhibition, % at 10 µM; P21728; HEK293 TREx D1 cells, calcium flux, dopamine EC80; hits give low values; 3.2% of 360,000 active; in the data active = activity change below about -30%; note: % is set by controls: 0 for no effect and ±100 for the full control effect
# Target sequence (P21728 whole entry, looked up): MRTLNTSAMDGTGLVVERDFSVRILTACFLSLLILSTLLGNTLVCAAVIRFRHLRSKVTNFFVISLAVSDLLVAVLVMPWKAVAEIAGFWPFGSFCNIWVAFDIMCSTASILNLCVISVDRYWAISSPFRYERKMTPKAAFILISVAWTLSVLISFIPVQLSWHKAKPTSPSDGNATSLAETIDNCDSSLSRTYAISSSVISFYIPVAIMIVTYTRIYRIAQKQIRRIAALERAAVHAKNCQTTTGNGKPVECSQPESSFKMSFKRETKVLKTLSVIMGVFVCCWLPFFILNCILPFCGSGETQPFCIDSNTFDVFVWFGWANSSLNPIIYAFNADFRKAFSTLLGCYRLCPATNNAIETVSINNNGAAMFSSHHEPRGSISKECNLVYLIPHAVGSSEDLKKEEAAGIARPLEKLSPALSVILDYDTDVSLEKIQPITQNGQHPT
#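 Tetracycline-induced HEK293 T-REx cells with force-coupled D1 receptor were loaded with a no-wash calcium dye. Compound was added after a 10 s baseline and read kinetically for 180 s; EC80 dopamine was then added and calcium flux followed another 180 s.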
# D1 potentiator – enhances dopamine response at the human D1 receptor. 0.036% of 360,000 active. HEK293 TREx D1 cells, calcium flux, dopamine EC20 potentiation. potentiation, % at 10 µM. AID 504651. P21728; in the data active = potentiation above about 30%; note: 0% is about no effect
# TRHR agonist – activates the human TRH receptor; 0.18% of 360,000 active; AID 493084; activation, % at 2 µM; TRHR cells, calcium flux fluo-8, FDSS agonist mode; P34981; note: 0% is about no effect
#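 In this calcium-flux screen, cells bearing human TRHR are dye-loaded with fluo-8, baselined for 10 cycles, then exposed to library compounds; positive kinetic calcium responses during the agonist phase mark hits, with TRH as control.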
# TRHR enhancer – TRH receptor (human) allosteric enhancement. TRHR cells, fluo-8 calcium fluorescence, EC20 TRH enhancement. 0.66% of 360,000 active. enhancement, % at 2 µM. P34981. AID 493056; in the data active = enhancement above about 30%; note: 0% is about no effect
#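 TRHR-expressing cells loaded with fluo-8 calcium dye were read kinetically (ex 480/em 530) during compound addition, then stimulated with an EC20 of TRH (10 nM final). Enhancement of the Gq-mediated intracellular calcium response was scored.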
# D1 ag – activates the human D1 dopamine receptor; P21728; activation, % at 2 µM; HEK293 T-REx D1 cells, calcium flux, agonist mode; AID 504660; 1% of 360,000 active; note: 0% is about no effect
#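 Inducible HEK293 T-REx D1 cells, force-coupled to calcium signalling, were plated at 4000 cells/well with tetracycline and held overnight at 30 C. After no-wash calcium dye loading, compound-evoked calcium rise over 180 s flagged agonists.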
# Starred values were filed as active, the others as inactive; · = no result given; ! = not active in a repeat. Cut-off read from the data, not from the text of the source, unless noted: active = activation above about 30%; inactive = the rest.
SMILES,D1 antag,D1 potentiator,TRHR agonist,TRHR enhancer,D1 ag
Oc1ccccc1-c1cc(C(F)(F)C(F)F)[nH]n1,-12,-3,1,-7,10
CC(=O)Nc1ccc(S(=O)(=O)N2CCC(C(=O)c3ccc(Cl)cc3)CC2)cc1,-44*,-9,0,-3,7
CCc1ccc(NCc2cc3cc(OC)c(OC)cc3n(CC(=O)Nc3ccc(F)cc3)c2=O)cc1,6,-3,4,-5,7
CCN(CCO)Cc1csc2cc(C)ccc12,-7,-2,0,1,3
CNCCC=C1c2ccccc2CCc2ccccc21,-79*,-5,1,-4,21
COc1ccc(S(=O)(=O)NCCc2sc(C)nc2C)cc1F,-13,-6,1,0,10
O=C(c1cc(C2CC2)nn1-c1ccccc1)N1CCN(c2ccc(O)cc2)CC1,2,12,-1,30*,2
CCOc1ccc(N(C)c2ccc(/C=C3/SC(=S)NC3=O)cc2)cc1,-12,-5,23,-1,133*
CN(C)CCN1C(=O)C(O)=C(C(=O)c2cc3ccccc3o2)C1c1cccc(Br)c1 (configuration not stated),-38*,-4,0,0,0
Cc1nc(-c2ccc(S(=O)(=O)Nc3ccccc3C)cc2)co1,-23,-7,0,3,14
Cc1ccc(C(=O)NCCc2nnc3c(C(F)(F)F)cc(Cl)cn23)o1,-33*,-9,0,-22,0
CC1CCN(S(=O)(=O)c2ccc3c(c2)N(C)C(=O)CC(=O)N3C)CC1,-37*!,-4,0,4,0
CN(C1CCCCC1)S(=O)(=O)c1ccc2c(c1)c(=O)c(C(=O)N1CCN(c3ccccc3)CC1)cn2C,-2,0,0,2,1
Cc1ccc(C(=O)N2CCc3cc(CNC(=O)c4ccccc4F)ccc32)cc1,-29,-3,0,-6,1
c1ccc(-c2nn3c(Cn4cnc5ccccc54)nnc3s2)cc1,-33*,-11,-1,15,4
Nc1cc[n+](CC(=O)Nc2ccccc2)cc1,-6,-3,0,2,1
CC(C)(C)NC(=O)CCc1nnc(Cc2c[nH]c3ccccc23)o1,-51*,-3,-1,-10,3
COCC(=O)NC1CCN(CC(=O)Nc2ccc(OC)cc2[N+](=O)[O-])CC1,-38*,-2,-1,6,0
Cc1cc(C)c2c(C)c(C(=O)NCc3ccncc3)oc2c1,-44*,-5,-1,-2,-1
Cc1ccc(OCCn2c(C)nc3ccccc32)cc1,-45*,-12,-1,-12,14
COc1ccccc1NC(=O)c1ccc2ccccc2c1,-4,1,1,-1,11
Cc1cc2n(n1)CCC(=O)N2Cc1ccc(C(=O)Nc2cc(Cl)ccc2C)cc1,-1,2,0,0,-2
CCSc1nnc2c(n1)OC(CC)N(C(C)=O)c1ccccc1-2 (configuration not stated),-1,-1,-1,7,-1
COc1ccc(OC)c(C(=O)COC(=O)CN2C(=O)NC3(CCCCC3C)C2=O)c1 (configuration not stated),3,-4,0,33*,1
Cc1nc(Cl)c2c(n1)NC1=C(O2)C(=O)CCC1,-11,-8,13,3,38*
SMILES,D1 antag,D1 potentiator,TRHR agonist,TRHR enhancer,D1 ag
CCC(C)NCCOCCOc1ccc(Cl)c2ccccc12 (configuration not stated),-45*,0,5,-1,58*
CCc1ccccc1S(=O)(=O)Cc1ccc(C(=O)NCc2ccc3c(c2)OCO3)o1,-56*,-8,0,-9,0
COC(=O)c1ccccc1NC(=O)C1CCCN(C(=O)c2cnn(-c3ccc(F)cc3)c2-n2cccc2)C1 (configuration not stated),-4,-1,-1,10,0
Cn1c2c(c(=O)n(C)c1=O)C(C(F)(F)F)(C(F)(F)F)N=C(CCC1CCCCC1)N2,-52*,-8,2,-4,18
CCCn1c(COc2cccc(C)c2)nc2ccccc21,-1,-2,-1,10,-2
CCCCc1c(C)nc2c(-c3ccc(OC)cc3)c(C)[nH]n2c1=O,2,-3,0,0,42*
CCS(=O)(=O)N1CCC(n2c(C(F)(F)F)nc3cccnc32)CC1,0,-4,0,0,4
